In assay [1] the target is Luciferin 4-monooxygenase (Photinus pyralis) (UniProt P08659). Briefly: Biochemical firefly luciferase enzyme assay for NPC (AID 624030).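 Also: purified P. pyralis luciferase at 10 nM with luciferin and ATP substrate; nearly all actives have a fitted effect of over 70% in size.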 The procedure, abridged:
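Direct inhibition of firefly luciferase enzyme (10 nM final, 50 mM Tris Acetate) assessed by luminescence within 5 minutes. Percent activity scaled between DMSO and PTC124 positive control, with concentration-effect curves classified by fit quality and response.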

Assay [2] concerns CP185. Briefly: qHTS profiling for inhibitors of Plasmodium falciparum proliferation (AID 504749). Also: nearly all actives have a fitted effect of over 60% in size. Also: potency is read from the fitted curve at half-maximal effect. The settings on record: P. falciparum in erythrocytes, SYBR Green DNA, 72 h; series mostly up to 12.8 µM. In a few lines: (§1)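 SYBR Green fluorescence of parasite DNA, read after lysis and overnight dark incubation, measured growth over 72 h in erythrocyte culture at 0.3% parasitemia and 2.5% hematocrit. Data normalised to DMSO and 0.29 uM artemisinin, with plate-drift correction.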

In assay [3] the test system is CP194. Described as above. The settings on record: P. falciparum in erythrocytes, SYBR Green DNA, 72 h; series mostly up to 12.8 µM. In a few lines:
as §1

In assay [4] the test system is CP201. The assay is described as above. The settings on record: P. falciparum in erythrocytes, SYBR Green DNA, 72 h; series mostly up to 12.8 µM. In a few lines:
as §1

The subject of assay [5] is CP203. The assay is described as above. The following applies: P. falciparum in erythrocytes, SYBR Green DNA, 72 h; series mostly up to 12.8 µM. In a few lines:
as §1

In assay [6] the test system is CP237. Described as above. The following applies: P. falciparum in erythrocytes, SYBR Green DNA, 72 h; series mostly up to 12.8 µM. The procedure, abridged: as §1
Assay [7] deals with CP265. The description is as above. The settings on record: P. falciparum in erythrocytes, SYBR Green DNA, 72 h; series mostly up to 12.8 µM. In a few lines:
as §1

The test system of assay [8] is CP268. The assay is described as above. The following applies: P. falciparum in erythrocytes, SYBR Green DNA, 72 h; series mostly up to 12.8 µM. The procedure, abridged: as §1
The subject of assay [9] is CP325. The description is as above. The following applies: P. falciparum in erythrocytes, SYBR Green DNA, 72 h; series mostly up to 12.8 µM. The procedure, abridged: as §1
Assay [10] relates to DIV17. The description is as above. The settings on record: P. falciparum in erythrocytes, SYBR Green DNA, 72 h; series mostly up to 12.8 µM. In a few lines: as §1
Assay [11] deals with DIV30. The description is as above. The following applies: P. falciparum in erythrocytes, SYBR Green DNA, 72 h; series mostly up to 12.8 µM. In a few lines: as §1
Assay [12] has as its system Dd2. The assay is described as above. The settings on record: P. falciparum in erythrocytes, SYBR Green DNA, 72 h; series mostly up to 12.8 µM. In a few lines: as §1
Assay [13] has as its system P93_24. The assay is described as above. The following applies: P. falciparum in erythrocytes, SYBR Green DNA, 72 h; series mostly up to 12.8 µM. In a few lines: as §1
The test system of assay [14] is PAD. Described as above. The following applies: P. falciparum in erythrocytes, SYBR Green DNA, 72 h; series mostly up to 12.8 µM. The procedure, abridged: as §1
For assay [15], the system named is TAB113. Described as above. The following applies: P. falciparum in erythrocytes, SYBR Green DNA, 72 h; series mostly up to 12.8 µM. The procedure, abridged:
as §1

Assay [16] has as its system CP286. Described as above. The settings on record: P. falciparum in erythrocytes, SYBR Green DNA, 72 h; series mostly up to 12.8 µM. In a few lines:
as §1

The test system of assay [17] is CP291. The assay is described as above. The following applies: P. falciparum in erythrocytes, SYBR Green DNA, 72 h; series mostly up to 12.8 µM. In a few lines:
as §1

In assay [18] the test system is DIV14. Described as above. The following applies: P. falciparum in erythrocytes, SYBR Green DNA, 72 h; series mostly up to 12.8 µM. In a few lines:
as §1

Assay [19] deals with HB3. The assay is described as above. The following applies: P. falciparum in erythrocytes, SYBR Green DNA, 72 h; series mostly up to 12.8 µM. The procedure, abridged: as §1
Assay [20] has as its system ICS. Described as above. The settings on record: P. falciparum in erythrocytes, SYBR Green DNA, 72 h; series mostly up to 12.8 µM. In a few lines: as §1

Experimental findings from PubChem BioAssay (NCATS) are described below.

Each structure is given as a SMILES string. Records with an inconclusive call do not appear. The source made the active and inactive calls. Calls follow the shape of the dose curve; as a rule, active = well fitted inhibition curve with a large enough effect; inconclusive = small, poorly fitted or top-dose-only effect; inactive = flat fitted curve, though single readings scatter.

Chain of Luciferin 4-monooxygenase (Photinus pyralis) (P08659 whole entry, looked up): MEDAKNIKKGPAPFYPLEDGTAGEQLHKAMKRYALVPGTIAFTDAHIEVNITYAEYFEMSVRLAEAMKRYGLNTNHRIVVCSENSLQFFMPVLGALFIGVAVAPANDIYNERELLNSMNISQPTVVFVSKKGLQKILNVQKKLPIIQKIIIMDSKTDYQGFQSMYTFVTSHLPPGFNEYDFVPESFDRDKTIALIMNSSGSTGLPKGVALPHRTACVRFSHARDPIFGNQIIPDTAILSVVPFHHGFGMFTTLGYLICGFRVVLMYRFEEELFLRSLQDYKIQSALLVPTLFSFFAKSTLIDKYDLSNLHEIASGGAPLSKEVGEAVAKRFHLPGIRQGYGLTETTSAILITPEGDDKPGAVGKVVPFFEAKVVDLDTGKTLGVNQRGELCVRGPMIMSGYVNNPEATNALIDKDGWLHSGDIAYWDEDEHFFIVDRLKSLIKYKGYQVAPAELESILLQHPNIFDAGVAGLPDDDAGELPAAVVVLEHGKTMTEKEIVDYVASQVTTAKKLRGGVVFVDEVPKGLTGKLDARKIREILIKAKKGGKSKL

Take `CC[N+](CC)(CC)CC[C@](O)(c1ccccc1)C1CCCCC1`: the Potency entry in assay [1], in assay [2], in assay [3], in assay [4], in assay [5] and in assay [6] was “inactive” each time. Moreover, the Potency result in assay [7], in assay [8], in assay [9], in assay [10], in assay [11] and in [12] was “inactive” each time. In addition, the Potency entry in [13], in assay [14] and in assay [15] was “inactive” in each case.
`C/C(=C(/CCO)SSC[C@@H]1CCCO1)N(C=O)Cc1cnc(C)nc1N`: the Potency result in assay [1] was “inactive”.
Turning to `CC[C@@H]1OC(=O)[C@H](C)[C@H](O[C@@H]2C[C@](C)(OC)[C@H](O)[C@H](C)O2)[C@H](C)[C@H](O[C@@H]2O[C@@H](C)C[C@@H](N(C)C)[C@@H]2O)[C@](C)(O)C[C@H](C)C(=NOCOCCOC)[C@H](C)[C@H](O)[C@]1(C)O`, the Potency result in assay [1], in assay [2], in assay [3], in [4], in assay [5] and in assay [6] was “inactive” throughout. The Potency result in assay [7], in assay [8], in [16], in assay [17], in assay [9] and in assay [18] was “inactive” throughout. In addition, the Potency entry in assay [10], in [11], in assay [19], in [20], in assay [13] and in [14] was “inactive” each time. Also, the Potency result in assay [15] was “inactive”.
Consider `CO[C@]1(NC(=O)C2SC(=C(C(N)=O)C(=O)O)S2)C(=O)N2C(C(=O)O)=C(CSc3nnnn3C)CS[C@H]21` (some centres undefined), for which the Potency result in assay [1], in [2], in assay [3], in assay [4], in assay [5] and in assay [6] was “inactive” each time. The Potency entry in [7], in [8], in assay [16], in assay [17], in [9] and in assay [18] was “inactive” in each case. In addition, the Potency result in [10], in assay [11], in assay [12], in assay [19], in assay [20] and in assay [14] was “inactive” in each case. The Potency entry in assay [15] was “inactive”.
For `COc1ccc([C@@H]2CC(=O)c3c(O)cc(O[C@H]4O[C@@H](CO[C@H]5O[C@@H](C)[C@@H](O)[C@@H](O)[C@@H]5O)[C@@H](O)[C@@H](O)[C@@H]4O)cc3O2)cc1O`, the Potency entry in assay [1], in assay [2], in assay [3], in [4], in [5] and in assay [6] was “inactive” throughout. The Potency result in [7], in [8], in assay [16], in assay [17], in assay [9] and in assay [18] was “inactive” throughout. Further, the Potency entry in assay [10], in assay [11], in assay [12], in assay [19], in [20] and in assay [13] was “inactive” in each case. Besides, the Potency result in [14] and in assay [15] was “inactive” each time.
`CCOC(=O)[C@H](CCc1ccccc1)N[C@@H](C)C(=O)N1[C@H](C(=O)O)C[C@H]2CCC[C@@H]21`: the Potency result in [1], in assay [2], in assay [3], in [4], in assay [5] and in assay [6] was “inactive” throughout. The Potency entry in [7], in assay [8], in assay [16], in assay [17], in assay [9] and in assay [18] was “inactive” in each case. Also, the Potency result in [10], in assay [12], in [19], in [20], in assay [13] and in assay [14] was “inactive” each time. The Potency result in assay [15] is “inactive”.
On to `CC(=O)OCC(=O)[C@@]1(O)CC[C@@H]2[C@H]3CCC4=CC(=O)C=C[C@]4(C)[C@]3(F)[C@@H](O)C[C@@]21C`, for which the Potency entry in assay [1], in assay [2], in assay [3], in [4], in assay [5] and in assay [6] was “inactive” throughout. The Potency result in assay [7], in assay [8], in assay [16], in assay [17], in [9] and in assay [18] was “inactive” throughout. Further, the Potency entry in [10], in assay [11], in [12], in [19], in assay [20] and in assay [13] was “inactive” in each case. Moreover, the Potency entry in assay [14] and in [15] was “inactive” in each case.
With `C[C@H](N[C@@H](C)COc1ccccc1)[C@H](O)c1ccc(O)cc1`, the Potency result in assay [1], in assay [2], in assay [3], in assay [4], in [7] and in assay [8] was “inactive” throughout. Further, the Potency result in assay [16], in assay [17], in assay [9], in [11], in assay [19] and in assay [20] was “inactive” each time. Further, the Potency entry in assay [13], in assay [14] and in assay [15] was “inactive” throughout. Moreover, the Potency in assay [6] is 3.55 µM (active).
Turning to `CO[C@H]1[C@@H](OC(N)=O)[C@H](O)[C@@H](Oc2ccc3c(O)c(NC(=O)c4ccc(O)c(CC=C(C)C)c4)c(=O)oc3c2C)OC1(C)C`, the Potency entry in assay [1], in assay [2], in [3], in assay [4], in assay [5] and in [6] was “inactive” each time. Besides, the Potency result in [7], in [8], in assay [16], in assay [17], in [9] and in assay [18] was “inactive” in each case. For the same compound, the Potency result in assay [10], in assay [11], in assay [12], in assay [19], in assay [20] and in assay [13] was “inactive” in each case. Moreover, the Potency entry in [14] and in assay [15] was “inactive” throughout.
As for `O=C1O[C@H](CN2CCOCC2)CN1/N=C\c1ccc([N+](=O)[O-])o1`, the Potency entry in assay [3], in assay [4], in [5], in assay [8], in [17] and in [9] was “inactive” throughout. For the same compound, the Potency result in assay [18], in assay [10] and in assay [11] was “inactive” throughout.
As to `CC(=O)[C@@]1(O)CC[C@H]2[C@H]3C[C@@H](C)C4=CC(=O)C=C[C@]4(C)[C@@]3(F)[C@@H](O)C[C@]21C`, the Potency entry in assay [1], in assay [2], in [3], in [4], in assay [5] and in [6] was “inactive” in each case. The Potency entry in assay [7], in [8], in assay [16], in assay [17], in [9] and in assay [18] was “inactive” each time. The Potency entry in assay [10], in assay [11], in assay [12], in assay [19], in [13] and in assay [14] was “inactive” throughout. Besides, the Potency result in assay [15] is “inactive”.
For `CN(C)CCn1nnnc1SCC1=C(C(=O)O)N2C(=O)[C@@H](NC(=O)Cc3csc(N)n3)[C@@H]2SC1`, the Potency result in assay [1], in [2], in assay [3], in assay [4], in [5] and in [6] was “inactive” in each case. The Potency entry in assay [8], in [16], in assay [17], in assay [9] and in assay [12] was “inactive” throughout. Moreover, the Potency in assay [20] was 2.51 µM (active).
